B1: unnamed (peptide)
chain: FYHRPAPKPPVTKKV

Biological target: CaNbp2
Test: SPOT peptide array binding signal intensity (averaged, normalized) (arbitrary units (background-subtracted, floor 0; scale differs between SH3 domains)); higher = stronger binding of the SH3 domain to the peptide
Outline: (§1)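 Detection of bound protein relied on anti-GST antibody, an HRP anti-mouse secondary and luminol, with imaging and quantification in Genespotter. The bound protein was GST-fused SH3 domains from four yeast species, incubated at 10 μg/ml overnight at 4°C in TBS-based blocking buffer on cellulose membranes carrying synthetic 15-mer peptides with cysteines replaced by serines. Binding signal is normalized, background-subtracted spot intensity averaged over replicates, in arbitrary units that differ between domains.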

Row | Binder | SPOT peptide array binding signal intensity
1 | B1 | 843

Biological target: CaRvs167
Test: as above
Outline: as §1

Row | Binder | SPOT peptide array binding signal intensity
2 | B1 | 3

Biological target: CaRvs167-3
Test: as above
Outline: as §1

Row | Binder | SPOT peptide array binding signal intensity
3 | B1 | ≤ 0

Biological target: CaSho1
Test: as above
Outline: as §1

Row | Binder | SPOT peptide array binding signal intensity
4 | B1 | ≤ 0

Biological target: CaSla1-D1-D2
Test: as above
Outline: as §1

Row | Binder | SPOT peptide array binding signal intensity
5 | B1 | 105

Biological target: CaSla1-D3
Test: as above
Outline: as §1

Row | Binder | SPOT peptide array binding signal intensity
6 | B1 | 45.2

Biological target: ScAbp1
Test: as above
Outline: as §1

Row | Binder | SPOT peptide array binding signal intensity
7 | B1 | 87.5

Biological target: ScBbc1
Test: as above
Outline: as §1

Row | Binder | SPOT peptide array binding signal intensity
8 | B1 | 330

Biological target: ScBem1-D1
Test: as above
Outline: as §1

Row | Binder | SPOT peptide array binding signal intensity
9 | B1 | 4

Biological target: ScBzz1-D1
Test: as above
Outline: as §1

Row | Binder | SPOT peptide array binding signal intensity
10 | B1 | 678

Biological target: ScBzz1-D2
Test: as above
Outline: as §1

Row | Binder | SPOT peptide array binding signal intensity
11 | B1 | 39

Biological target: ScCyk3
Test: as above
Outline: as §1

Row | Binder | SPOT peptide array binding signal intensity
12 | B1 | ≤ 0

Biological target: ScFus1
Test: as above
Outline: as §1

Row | Binder | SPOT peptide array binding signal intensity
13 | B1 | ≤ 0

Biological target: ScHof1
Test: as above
Outline: as §1

Row | Binder | SPOT peptide array binding signal intensity
14 | B1 | ≤ 0

Biological target: ScHse1
Test: as above
Outline: as §1

Row | Binder | SPOT peptide array binding signal intensity
15 | B1 | ≤ 0

Biological target: ScLsb1
Test: as above
Outline: as §1

Row | Binder | SPOT peptide array binding signal intensity
16 | B1 | 32.5

Biological target: ScLsb2
Test: as above
Outline: as §1

Row | Binder | SPOT peptide array binding signal intensity
17 | B1 | 106

Biological target: ScLsb3
Test: as above
Outline: as §1

Row | Binder | SPOT peptide array binding signal intensity
18 | B1 | 53

Biological target: ScLsb4
Test: as above
Outline: as §1

Row | Binder | SPOT peptide array binding signal intensity
19 | B1 | 3

Biological target: ScMyo3
Test: as above
Outline: as §1

Row | Binder | SPOT peptide array binding signal intensity
20 | B1 | 284

Biological target: ScMyo5
Test: as above
Outline: as §1

Row | Binder | SPOT peptide array binding signal intensity
21 | B1 | 459

Biological target: ScNbp2
Test: as above
Outline: as §1

Row | Binder | SPOT peptide array binding signal intensity
22 | B1 | 1680

Biological target: ScPex13
Test: as above
Outline: as §1

Row | Binder | SPOT peptide array binding signal intensity
23 | B1 | 530

Biological target: ScRvs167
Test: as above
Outline: as §1

Row | Binder | SPOT peptide array binding signal intensity
24 | B1 | 12.8

Biological target: ScSho1
Test: as above
Outline: as §1

Row | Binder | SPOT peptide array binding signal intensity
25 | B1 | 12

Biological target: ScSla1-D1-D2
Test: as above
Outline: as §1

Row | Binder | SPOT peptide array binding signal intensity
26 | B1 | 238

Biological target: ScSla1-D3
Test: as above
Outline: as §1

Row | Binder | SPOT peptide array binding signal intensity
27 | B1 | 475

Biological target: SpAbp1-D1
Test: as above
Outline: as §1

Row | Binder | SPOT peptide array binding signal intensity
28 | B1 | 50.5

Biological target: SpBbc1
Test: as above
Outline: as §1

Row | Binder | SPOT peptide array binding signal intensity
29 | B1 | 19.2

Biological target: SpBzz1-D1
Test: as above
Outline: as §1

Row | Binder | SPOT peptide array binding signal intensity
30 | B1 | 647

Biological target: SpBzz1-D2
Test: as above
Outline: as §1

Row | Binder | SPOT peptide array binding signal intensity
31 | B1 | 2.5

Biological target: SpCyk3
Test: as above
Outline: as §1

Row | Binder | SPOT peptide array binding signal intensity
32 | B1 | 2

Biological target: SpHof1
Test: as above
Outline: as §1

Row | Binder | SPOT peptide array binding signal intensity
33 | B1 | 12.5

Biological target: SpHof1-2
Test: as above
Outline: as §1

Row | Binder | SPOT peptide array binding signal intensity
34 | B1 | ≤ 0

Biological target: SpHof1-3
Test: as above
Outline: as §1

Row | Binder | SPOT peptide array binding signal intensity
35 | B1 | ≤ 0

Biological target: SpHse1
Test: as above
Outline: as §1

Row | Binder | SPOT peptide array binding signal intensity
36 | B1 | ≤ 0

Biological target: SpLsb1
Test: as above
Outline: as §1

Row | Binder | SPOT peptide array binding signal intensity
37 | B1 | 8

Biological target: SpLsb4
Test: as above
Outline: as §1

Row | Binder | SPOT peptide array binding signal intensity
38 | B1 | 54

Biological target: SpMyo1
Test: as above
Outline: as §1

Row | Binder | SPOT peptide array binding signal intensity
39 | B1 | 132

Biological target: SpNbp2
Test: as above
Outline: as §1

Row | Binder | SPOT peptide array binding signal intensity
40 | B1 | 9

Biological target: SpPex13
Test: as above
Outline: as §1

Row | Binder | SPOT peptide array binding signal intensity
41 | B1 | 6

Biological target: SpRvs167
Test: as above
Outline: as §1

Row | Binder | SPOT peptide array binding signal intensity
42 | B1 | 9.33

Biological target: SpSla1-D1-D2
Test: as above
Outline: as §1

Row | Binder | SPOT peptide array binding signal intensity
43 | B1 | ≤ 0

Biological target: SpSla1-D3
Test: as above
Outline: as §1

Row | Binder | SPOT peptide array binding signal intensity
44 | B1 | ≤ 0
